# GLP1R ag – agonists of human GLP-1 receptor; HEK293 GLP-1R CRE-luciferase, luminescence, 4-6 h; cells express a hypersensitive GLP-1R form; Potency, µM (titrated, usually from 45.6 µM), usual class: activators; actives 0.007% (n = 380,000); AID 624172
# GLP-1R inv ag – inverse agonists of human GLP-1 receptor; P43220; HEK293 GLP-1R CRE-luciferase, luminescence, 24 h; GLP-1R form is constitutively active; Potency, µM (highest dose often 38.3 µM), actives largely listed as inhibitors; actives 1.6% (n = 410,000); note: nearly all actives have a fitted effect of over 55% in size
#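 Inverse agonism was detected as reduced cAMP-driven luciferase luminescence after 24 h compound treatment. The cells were HEK293 clones expressing constitutively active human GLP-1R with the reporter. Reporter-only and GPR119 cell lines served as counterscreen controls.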
# HEK293 tox – cytotoxicity in counter-screen for GLP-1R inverse agonists | HEK293 cAMP-luciferase reporter cells, luminescence, 24 h | Potency, µM (doses to about 38.3 µM), hits mostly inhibitors | actives 0.13% (n = 410,000);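 note: loss of luciferase light is scored as toxicity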
#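 Compound-treated cells are incubated 24 hr at 37 deg C under 5% CO2 after a 12 hour attachment period, then luciferase detection reagent is added and luminescence is measured following 12 min at room temperature; lowered signal indicates toxicity.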
# PTHR1 ag – activates the human parathyroid hormone receptor PTHR1; AID 743266; HEK293 GP2 PTHR1 cells, GloSensor cAMP luminescence, 1 h; Potency, µM (top dose mostly 115 µM), most hits filed as activators; Q03431; actives 0.075% (n = 410,000); note: nearly all actives have a fitted effect of over 55% in size
# Target sequence (Q03431 whole entry, looked up): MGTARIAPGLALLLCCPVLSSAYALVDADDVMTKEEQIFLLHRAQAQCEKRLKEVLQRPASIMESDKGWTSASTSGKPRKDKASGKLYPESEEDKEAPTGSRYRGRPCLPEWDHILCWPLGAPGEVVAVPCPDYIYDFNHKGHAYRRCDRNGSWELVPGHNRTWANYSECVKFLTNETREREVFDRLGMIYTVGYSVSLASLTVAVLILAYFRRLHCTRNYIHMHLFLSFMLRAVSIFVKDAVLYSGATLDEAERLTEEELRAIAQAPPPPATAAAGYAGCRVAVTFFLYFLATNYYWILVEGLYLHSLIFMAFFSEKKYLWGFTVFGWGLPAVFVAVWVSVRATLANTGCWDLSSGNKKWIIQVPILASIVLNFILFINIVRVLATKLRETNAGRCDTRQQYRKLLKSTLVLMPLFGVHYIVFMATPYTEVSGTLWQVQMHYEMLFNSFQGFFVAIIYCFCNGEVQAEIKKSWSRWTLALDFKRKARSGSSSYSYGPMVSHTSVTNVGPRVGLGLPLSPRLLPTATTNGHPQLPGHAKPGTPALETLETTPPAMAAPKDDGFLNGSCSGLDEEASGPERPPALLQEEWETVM
#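 HEK-293-derived GP2 cells expressing PTHR1 and a GloSensor cAMP reporter, 3,000/well, plated overnight, given luciferin plus IBMX (each 0.5 mM as added) for 1 h at 37 °C, then compound for 1 h at 37 °C. Luminescence was read after 15 min at room temperature.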
# Numbers stand for hits; - = inactive; ? = inconclusive; . = no result given. In the library only some 1.7% were active in any assay of this set; here they are far more common. Calls come from the whole dose curve; as a rule, active = well fitted curve in the direction sought with a large enough effect; inconclusive = small, poorly fitted or top-dose-only effect, or another doubt; inactive = no such curve, though single readings can be large; an effect the other way counts as inactive or inconclusive.
SMILES,GLP1R ag,GLP-1R inv ag,HEK293 tox,PTHR1 ag
CCOc1ccc(-c2cc(C(=O)N3CCN(c4cccc(C(F)(F)F)c4)CC3)c3ccccc3n2)cc1,.,?,-,-
N#CC(C#N)=C1C=CC=CN1/C(=C\c1ccco1)C(=O)c1ccc(Cl)cc1,-,5.6µM,-,-
CC1(S(=O)(=O)O)CC(=O)c2ccccc2C1=O (configuration not stated),-,-,-,-
Nc1c(S(=O)(=O)c2cccs2)c2nc3ccccc3nc2n1/N=C/c1cccc(O)c1,-,?,?,-
Cc1ccccc1C(O)(Cc1ccccc1)C1CN2CCC1CC2 (configuration not stated),-,0.79µM,?,-
O=[N+]([O-])c1ccc(CNCCc2ccccc2)cc1,-,-,-,-
COc1cc2c(cc1O)[C@@H]1Cc3ccc(OC)c(O)c3CN1CC2,-,10µM,?,-
Cc1cccc(C)c1NC(=O)C(c1ccccc1F)n1c(=O)c(-c2cc3ccccc3[nH]2)nc2ccccc21 (configuration not stated),.,?,-,-
CCN(Cc1ccccc1)S(=O)(=O)c1ccc(C(=O)N(CCCN(C)C)c2nc3cc4c(cc3s2)OCCO4)cc1,-,13µM,?,-
Cc1ccc(C(=O)N/N=C/c2ccc(-c3cccc(Cl)c3)o2)cn1,-,7.9µM,?,-
CN(C)C1(c2nnnn2CCOC(=O)Nc2ccc(Cl)cc2)CCCCC1,-,7.1µM,-,-
Cn1nc(C(C)(C)C)cc1C(=O)N1CCCCC1c1cc(C(=O)Nc2ccc(F)c(Cl)c2)no1 (configuration not stated),-,10µM,-,-
C=C/C=C/CC1=C(C)[C@@H](OC(=O)[C@@H]2[C@@H](/C=C(\C)C(=O)OC)C2(C)C)CC1=O (tested in a mixture with another compound),-,.,.,.
CCON=C(CC)C1=C(O)CC(c2c(C)cc(C)cc2C)CC1=O (configuration not stated),-,.,.,.
Cc1ccccc1NC(=O)C(=Cc1ccc(C(=O)O)cc1)C(=O)Nc1ccccc1C,-,6.3µM,?,-
O=C(COc1ccc2ccccc2c1)N1CCN(CC2CC3C=CC2C3)CC1 (configuration not stated),-,8.9µM,-,-
O=[N+]([O-])c1c(Nc2ccc(O)cc2)cc(Cl)c2nonc12,-,?,?,-
CCc1ccc(-c2nc(CSCC(=O)N3CCN(c4ccc(F)cc4)CC3)c(C)o2)cc1,.,-,-,-
COc1ccc2c3c1OC1C(O)C=CC4[C@@H](C2)NCC[C@]314 (some centres not stated),-,.,.,.
CCOc1ccccc1NC(=O)NCc1ccc2c(c1)CCN2C(=O)c1ccccc1,.,-,-,-
Oc1cc[c]([Hg][Cl])cc1,-,.,.,.
Cc1ccc(-c2nnc(Nc3ccc(Br)cc3)c3ccccc23)cc1S(=O)(=O)NCc1nc2ccccc2[nH]1,.,?,-,-
Fc1ccc(CNCCc2ccc3c(c2)OCO3)cc1,-,-,-,-
CN1CC(C(=O)c2ccc(Cl)cc2)C(c2ccc(Cl)cc2Cl)C1 (configuration not stated),-,8.9µM,-,-
CN1CCN(C(=O)COc2ccc(-c3nc4ccccc4s3)cc2)CC1,-,6.3µM,-,-
SMILES,GLP1R ag,GLP-1R inv ag,HEK293 tox,PTHR1 ag
CC(CN1CCNCC1)(NS(=O)(=O)c1ccccc1)c1ccccc1 (configuration not stated),-,3.5µM,?,-
Cc1cccc(C(=O)Nc2ccc(C(=O)OCc3cc(=O)n4nc(C5CC5)sc4n3)cc2)c1,.,-,-,-
CCOC(=O)[C@]12Cc3cc(Cl)ccc3[C@H]1N(CC(=O)OC)C(=O)c1ccccc12,-,7.9µM,?,-
C[C@]12CC[C@H]3[C@@H](CC[C@]4(O)C[C@@H](O)CC[C@]34C=O)[C@@]1(O)CC[C@@H]2C1=CC(=O)OC1,-,1µM,?,-
CCc1ccc(OCC(=O)NC(NC(=S)Nc2ccccc2)C(Cl)(Cl)Cl)cc1 (configuration not stated),-,4µM,?,-
COc1cccc(NC(=O)CN(C)C(=O)c2ccccc2OCC(=O)Nc2cccc(C(F)(F)F)c2)c1,-,?,?,-
CC(C)(C)NS(=O)(=O)c1ccc(OCC(=O)N2CCN(Cc3ccccc3)CC2)cc1,-,-,-,-
COc1ccc(-c2cnnn2-c2ccc(NC(=O)c3ccc(S(=O)(=O)N(C)C)cc3)cc2)cc1,.,-,-,-
CCOC(=O)[C@]12Cc3cc(Cl)ccc3[C@H]1N(C1CCCCC1)C(=O)c1ccccc12,-,4.5µM,?,-
CC12CCC3C(CCC4(O)CC(O)CCC34C=O)C1(O)CCC2C1=CC(=O)OC1 (configuration not stated),-,?,?,-
O=[N+]([O-])c1ccc(NC(=S)NCCc2ccc(F)cc2)cc1,-,11µM,?,-
Fc1ccc([C@@H]2CCNC[C@H]2COc2ccc3c(c2)OCO3)cc1,-,8.9µM,?,-
C[C@]12CCC(=O)C=C1CC[C@H]1C2CC[C@@]2(C)[C@@H]1CC[C@]2(C)O (some centres not stated),-,.,.,.
CC[C@@H](O)C(C[C@@H](C)N(C)C)(c1ccccc1)c1ccccc1,-,.,.,.
CN(C)CCN(C(=O)CCS(=O)(=O)c1ccccc1)c1nc2cc3c(cc2s1)OCO3,-,?,?,-
COc1ccc(C[C@@H]2c3cc(O)c(OC)cc3CCN2C)cc1O,-,-,-,-
CN1CC(C(=O)c2ccc(F)cc2)C(c2ccc(F)cc2)C1 (configuration not stated),-,?,-,-
COc1ccc(C(=O)Nc2ccc(S(=O)(=O)N(Cc3ccccc3)c3ccccc3)cc2)cc1,.,5µM,-,-
COc1ccccc1CN1CCN(C(=O)COc2ccc3ccccc3c2)CC1,-,10µM,-,-
CC(C)c1ccc(Oc2cccc3c2S(=O)(=O)N(C2CCCC2)CC(COCc2ccccc2)O3)cc1 (configuration not stated),-,5.6µM,-,-
COc1cccc(-c2nn(-c3ccc(C)cc3)cc2C(=O)N(C)CC(=O)Nc2cccc(F)c2)c1,-,7.1µM,?,-
CN1CCN(C(=O)COc2ccc3ccccc3c2)CC1,-,-,-,-
Cc1ccccc1NC(=O)CCl,-,-,-,-
CCOC(=O)[C@]12Cc3cc(OC)ccc3[C@H]1N(C1CCCCC1)C(=O)c1ccccc12,-,2.5µM,10µM,-
COc1ccc(C2CN(C)CC2C(=O)c2ccc(C)cc2)cc1Cl (configuration not stated),-,10µM,-,-
COC(=O)C1=C(c2ccc(Cl)c(C(F)(F)F)c2)C[C@@H]2CC[C@H]1N2C(=O)N1CCC(O)(c2ccc(Cl)cc2)CC1,-,8.9µM,-,-
CC(C)(C)NC(=O)NC(=O)COC(=O)CNS(=O)(=O)c1ccc(Br)cc1Cl,-,-,-,-

# Bioassay records (PubChem BioAssay)
